Test results: PubChem BioAssay (Tox21)
Inconclusive results are not listed. Calls of active or inactive are those of the source. Calls follow the shape of the dose curve; as a rule, active = well fitted curve in the direction sought with a large enough effect in the repeat runs; inconclusive = weak or mixed curves; inactive = no such curve, though single readings can be large; an effect the other way counts as inactive or inconclusive.

Tests used:
[1] = qHTS RealTime-Glo MT Cell Viability Assay in HEK293 cells - 16 hour (AID 1224872); also: nearly all actives have a fitted effect of over 50% in size; also: potency is read from the fitted curve at half-maximal effect; as to activity change, negative = cytotoxicity: top concentration of the series differs between compounds
Method in brief: (§1)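 HEK293 cells seeded with NanoLuc/prosubstrate reagent, rested 5 h at 37 C, then dosed and kept at 37 C up to 40 h. Nonlytic real-time luminescence from viable cells read at 0, 8, 16, 24, 32 and 40 h.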

[2] = qHTS RealTime-Glo MT Cell Viability Assay in HepG2 cells - 8 hour (AID 1224873); also: nearly all actives have a fitted effect of over 55% in size; also: potency is read from the fitted curve at half-maximal effect
Method in brief: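 HepG2 cells (600/well) mixed with RealTime-Glo MT reagent, settled 5 h at 37 C/5% CO2 before compound addition. Nonlytic NanoLuc luminescence from viable-cell prosubstrate reduction read repeatedly during 40 h treatment at 37 C.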

[3] = qHTS RealTime-Glo MT Cell Viability Assay in HEK293 cells - 40 hour (AID 1224874); settings: RealTime-Glo luminescence; max response: stronger effect = lower value; also: nearly all actives have a fitted effect of over 50% in size; also: potency is read from the fitted curve at half-maximal effect
Method in brief: (§2)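 Real-time viability in HEK293: signal arises when living cells convert a prosubstrate for NanoLuc in the medium, so luminescence tracks viable cell number. Compound (23 nL, DMSO) added 5 h post-seeding; kinetic reads at 0–40 h, 37 C.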

[4] = A CellTox Green Cytotoxicity Assay to monitor cytotoxicity in HEK293 cells - 24 hour (AID 1224875); also: nearly all actives have a fitted effect of over 45% in size; also: potency is read from the fitted curve at half-maximal effect; as to activity change: series mostly up to about 77 µM
Method in brief: (§3)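 Cells (HEK293, 600/well) and dye reagent are dispensed together. After 5 h at 37 C, 23 nL compound is pinned in. Plates stay at 37 C for 40 h with fluorescence read at 0h, 8h, 16h, 24h, 32h and 40h.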

[5] = A CellTox Green Cytotoxicity Assay to monitor cytotoxicity in HepG2 cells - 16 hour (AID 1224876); also: nearly all actives have a fitted effect of over 45% in size; also: potency is read from the fitted curve at half-maximal effect
Method in brief: (§4)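 Cells and non-lytic dye reagent are dispensed together (600 HepG2 cells/well) and incubated 5 h before DMSO compound transfer. Kinetic fluorescence is then recorded in the same wells during 40 h at 37 C.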

[6] = qHTS RealTime-Glo MT Cell Viability Assay in HepG2 cells - 32 hour (AID 1224877); also: nearly all actives have a fitted effect of over 55% in size; also: potency is read from the fitted curve at half-maximal effect
Method in brief: (§5)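 HepG2 cells (600/well) were dispensed with RealTime-Glo reagents, incubated 5 h at 37 °C, then treated with compounds in DMSO for up to 40 h. Nonlytic NanoLuc luminescence reflecting viable cells was read at each stated time point.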

[7] = A CellTox Green Cytotoxicity Assay to monitor cytotoxicity in HepG2 cells - 24 hour (AID 1224878); also: nearly all actives have a fitted effect of over 45% in size; also: potency is read from the fitted curve at half-maximal effect
Method in brief: as §4

[8] = A CellTox Green Cytotoxicity Assay to monitor cytotoxicity in HepG2 cells - 40 hour (AID 1224879); also: nearly all actives have a fitted effect of over 40% in size; also: potency is read from the fitted curve at half-maximal effect
Method in brief: as §4

[9] = qHTS RealTime-Glo MT Cell Viability Assay in HEK293 cells - 0 hour (AID 1224880); also: top concentration of the series differs between compounds; nearly all actives have a fitted effect of over 45% in size
Method in brief: as §2

[10] = A CellTox Green Cytotoxicity Assay to monitor cytotoxicity in HEK293 cells - 32 hour (AID 1224881); also: nearly all actives have a fitted effect of over 40% in size; also: potency is read from the fitted curve at half-maximal effect
Method in brief: as §3

[11] = A CellTox Green Cytotoxicity Assay to monitor cytotoxicity in HepG2 cells - 0 hour (AID 1224882); also: nearly all actives have a fitted effect of over 35% in size
Method in brief: as §4

[12] = A CellTox Green Cytotoxicity Assay to monitor cytotoxicity in HepG2 cells - 32 hour (AID 1224883); also: nearly all actives have a fitted effect of over 50% in size; also: potency is read from the fitted curve at half-maximal effect
Method in brief: as §4

[13] = A CellTox Green Cytotoxicity Assay to monitor cytotoxicity in HEK293 cells - 8 hour (AID 1224884); also: nearly all actives have a fitted effect of over 35% in size; also: potency is read from the fitted curve at half-maximal effect
Method in brief: as §3

[14] = qHTS RealTime-Glo MT Cell Viability Assay in HepG2 cells - 16 hour (AID 1224885); also: nearly all actives have a fitted effect of over 50% in size; also: potency is read from the fitted curve at half-maximal effect
Method in brief: as §5

[15] = qHTS RealTime-Glo MT Cell Viability Assay in HEK293 cells - 24 hour (AID 1224886); also: nearly all actives have a fitted effect of over 50% in size; also: potency is read from the fitted curve at half-maximal effect; as to activity change, negative = cytotoxicity: top concentration of the series differs between compounds
Method in brief: as §1

[16] = qHTS RealTime-Glo MT Cell Viability Assay in HEK293 cells - 8 hour (AID 1224887); also: nearly all actives have a fitted effect of over 50% in size; also: potency is read from the fitted curve at half-maximal effect; as to activity change, negative = cytotoxicity: top concentration of the series differs between compounds
Method in brief: as §2

[17] = qHTS RealTime-Glo MT Cell Viability Assay in HepG2 cells - 0 hour (AID 1224889); also: nearly all actives have a fitted effect of over 50% in size
Method in brief: as §5

[18] = A CellTox Green Cytotoxicity Assay to monitor cytotoxicity in HepG2 cells - 8 hour (AID 1224890); also: nearly all actives have a fitted effect of over 45% in size
Method in brief: as §4

[19] = qHTS assay to identify small molecule antagonists of the estrogen receptor alpha (ER-alpha) signaling pathway using the BG1 cell line in the presence of 0.1 nM 17-beta-estradiol - cell viability counter screen (AID 1259241); also: nearly all actives have a fitted effect of over 40% in size
Method in brief: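 Viability in VM7Luc4E2 cells after 22 hr compound exposure under 0.1 nM 17beta-estradiol stimulation, by CellTiter-Fluor.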

[20] = A CellTox Green Cytotoxicity Assay to monitor cytotoxicity in HEK293 cells - 16 hour (AID 1224888); also: nearly all actives have a fitted effect of over 35% in size; also: potency is read from the fitted curve at half-maximal effect
Method in brief: as §3
% is scaled to controls: 0 for no effect and ±100 for the full control effect.

CCCCCCCCCCBr
inactive: Potency [1] | Potency [2] | max response [3] -10.6% | Potency [4] | Potency [5] | Potency [6] | Potency [7] | Potency [8] | Potency [9] | Potency [10] | Potency [11] | Potency [12] | Potency [13] | Potency [14] | Potency [15] | Potency [16] | Potency [17] | Potency [18] | Potency [19]

CN(CCCC(=O)c1cccnc1)N=O
inactive: Potency [1] | Potency [2] | max response [3] 13.5% | Potency [4] | Potency [5] | Potency [6] | Potency [7] | Potency [8] | Potency [9] | Potency [10] | Potency [11] | Potency [12] | Potency [13] | Potency [14] | Potency [15] | Potency [16] | Potency [20] | Potency [18] | Potency [19]

C[C@]12Cc3nonc3C[C@@H]1CC[C@@H]1[C@@H]2CC[C@@]2(C)[C@H]1CC[C@]2(C)O
active: Potency [1] 19 µM | Potency [3] 19 µM | Potency [15] 19 µM
inactive: Potency [2] | Potency [4] | Potency [5] | Potency [6] | Potency [7] | Potency [8] | Potency [9] | Potency [10] | Potency [11] | Potency [12] | Potency [13] | Potency [14] | Potency [20] | Potency [17] | Potency [18] | Potency [19]

Brc1c(Br)c(Br)c(Oc2c(Br)c(Br)c(Br)c(Br)c2Br)c(Br)c1Br
inactive: activity change, negative = cytotoxicity [1] 3.04% [at 15.8 µM] | viability change, negative = cytotoxic [2] 5% [at 15.8 µM] | max response [3] 1.84% | activity change [4] -3.29% [at 15.8 µM, stronger effect = higher value] | cytotoxicity increase [5] -3.41% [at 15.8 µM] | activity change, negative = cytotoxic [6] -3.04% [at 15.8 µM] | cytotoxicity [7] -2.63% [at 15.8 µM] | cytotoxicity increase [8] 1.89% [at 15.8 µM] | activity change, negative = cytotoxicity [9] -0.353% [at 15.8 µM] | cytotoxicity increase [10] -3.94% [at 15.8 µM] | cytotoxicity [11] -0.0157% [at 15.8 µM] | cytotoxicity increase [12] 0.162% [at 15.8 µM] | cytotoxicity increase [13] -3.68% [at 15.8 µM] | activity change, negative = cytotoxic [14] 1.53% [at 15.8 µM] | activity change, negative = cytotoxicity [15] -0.0351% [at 15.8 µM] | activity change, negative = cytotoxicity [16] 4.64% [at 15.8 µM] | activity change, negative = cytotoxicity [17] 13.9% [at 15.8 µM] | cytotoxicity increase [18] -0.348% [at 15.8 µM] | activity change, negative = cytotoxicity [19] 5.06% [at 19 µM]

O=C(CCCN1CCC2(CC1)C(=O)NCN2c1ccccc1)c1ccc(F)cc1
inactive: Potency [2] | Potency [4] | Potency [5] | Potency [6] | Potency [7] | Potency [8] | Potency [9] | Potency [10] | Potency [11] | Potency [12] | Potency [13] | Potency [14] | Potency [20] | Potency [17] | Potency [18]
active: Potency [1] 6.74 µM | Potency [3] 13.4 µM | Potency [15] 10.7 µM | Potency [16] 16.9 µM

Nc1ccccc1C(=O)OC/C=C/c1ccccc1
inactive: Potency [2] | Potency [4] | Potency [5] | Potency [6] | Potency [7] | Potency [8] | Potency [9] | Potency [10] | Potency [11] | Potency [12] | Potency [13] | Potency [14] | Potency [20] | Potency [18] | Potency [19]
active: Potency [1] 24.6 µM | Potency [3] 24.6 µM | Potency [15] 24.6 µM | Potency [16] 24.6 µM

CC(=O)Nc1ccc2c(c1)Cc1ccccc1-2
inactive: Potency [1] | Potency [2] | max response [3] -12.3% | Potency [4] | Potency [5] | Potency [6] | Potency [7] | Potency [8] | Potency [9] | Potency [10] | Potency [11] | Potency [12] | Potency [13] | Potency [14] | Potency [15] | Potency [16] | Potency [20] | Potency [17] | Potency [18] | Potency [19]

Cc1cccc(OP(=O)(Oc2cccc(C)c2)Oc2cccc(C)c2)c1
inactive: Potency [1] | Potency [2] | max response [3] 5.97% | Potency [4] | Potency [5] | Potency [6] | Potency [7] | Potency [8] | Potency [9] | Potency [10] | Potency [11] | Potency [12] | Potency [14] | Potency [15] | Potency [16] | Potency [20] | Potency [17] | Potency [18] | Potency [19]

CCCCCCCCCCCCCC[P+](CCCCCC)(CCCCCC)CCCCCC (tested in a mixture with another compound)
inactive: Potency [9] | Potency [11] | Potency [17]
active: Potency [1] 13.8 µM | Potency [2] 49 µM | Potency [3] 3.47 µM | Potency [4] 13.8 µM | Potency [5] 38.9 µM | Potency [6] 24.6 µM | Potency [7] 24.6 µM | Potency [8] 24.6 µM | Potency [10] 13.8 µM | Potency [12] 24.6 µM | Potency [13] 24.6 µM | Potency [14] 49 µM | Potency [15] 6.92 µM | Potency [16] 13.8 µM | Potency [20] 17.4 µM

CN(C)S(=O)(=O)N(SC(F)(Cl)Cl)c1ccccc1
active: Potency [1] 4.9 µM | Potency [2] 21.9 µM | Potency [3] 4.36 µM | Potency [4] 13.8 µM | Potency [5] 12.3 µM | Potency [6] 9.77 µM | Potency [7] 7.76 µM | Potency [8] 4.9 µM | Potency [10] 4.9 µM | Potency [12] 5.49 µM | Potency [14] 15.5 µM | Potency [15] 4.36 µM | Potency [16] 9.77 µM | Potency [20] 19.5 µM
inactive: Potency [9] | Potency [11] | Potency [13] | Potency [18]

CCCCCCCCCCCCCN1CC(C)OC(C)C1 (stereo not drawn)
inactive: Potency [1] | Potency [2] | max response [3] -1.65% | Potency [4] | Potency [5] | Potency [6] | Potency [7] | Potency [8] | Potency [9] | Potency [10] | Potency [11] | Potency [12] | Potency [13] | Potency [14] | Potency [15] | Potency [16] | Potency [20] | Potency [18] | Potency [19]

Cc1cc(C)c(C2=C(OC(=O)CC(C)(C)C)C3(CCCC3)OC2=O)c(C)c1
inactive: Potency [1] | Potency [2] | max response [3] -6.03% | Potency [4] | Potency [5] | Potency [6] | Potency [7] | Potency [8] | Potency [9] | Potency [10] | Potency [11] | Potency [12] | Potency [13] | Potency [14] | Potency [15] | Potency [16] | Potency [20] | Potency [17] | Potency [18] | Potency [19]
